Compounds with a hit are over-represented: about 12% of the library has one in this group of screens.
Marburg entry inh: Marburg virus entry inhibition. Marburg virus pseudotyped entry inhibition, cell reporter. 1.8% of 300,000 active. Potency, µM (highest dose often 37.8 µM), most hits filed as inhibitors; calls by dose curve; tested in HEK293 cells
Shiga toxin inh: blocks Shiga toxin action in Vero cells | 9.2% of 290,000 active | inhibition, % at 38.7 µM | Vero cells, Shiga toxin protein synthesis inhibition reporter; in the data active = inhibition mostly above about 28%, no sharp cut-off; inactive = mostly below about 43%
Cycloheximide cs: counter-screen hit for Shiga toxin inhibitors, cycloheximide | 12% of 300,000 active | cell reporter, cycloheximide protein synthesis inhibition counterscreen | AID 2314 | max response, %; in the data active = max response mostly above about 13%, no sharp cut-off; inactive = mostly below about 14%; also: read at 38.3 µM for the half of the compounds with a filed dose
Lassa entry inh: inhibitors of Lassa virus binding or cell entry; Lassa virus pseudotype entry inhibition, cell reporter; Potency, µM (highest dose often 37.9 µM), actives largely listed as inhibitors; 1.2% of 300,000 active; calls by dose curve; tested in HEK293 cells; also: nearly all actives have a fitted effect of over 50% in size
Numbers stand for hits.

Cc1ccccc1NC(=S)NNC(=O)c1ccoc1C was read as Marburg entry inh inconclusive, Shiga toxin inh 48, Cycloheximide cs inactive and Lassa entry inh inactive.
`Fc1cccc(F)c1/C=N/Nc1ccccn1` gave Shiga toxin inh 95.5 and Cycloheximide cs 50.0.
Screening COc1ccc(-c2ccc(-c3nnc(-c4ccncc4)o3)cc2)cc1 returned Marburg entry inh inactive, Shiga toxin inh inactive and Cycloheximide cs inactive.
For CCN(C(=O)CN1CCN(c2ccc(OC)cc2)CC1)c1c(N)n(Cc2ccccc2)c(=O)[nH]c1=O the results were Marburg entry inh inactive, Shiga toxin inh inactive, Cycloheximide cs inactive and Lassa entry inh inactive.
For Cc1c(C(=O)OCC(=O)NC2CC2)oc2ccc(Br)cc12 the results were Marburg entry inh inactive and Lassa entry inh inactive.
Screening Cc1cc(-c2nnc(CCC(=O)N(CC3CCC3)CC3CCCO3)o2)no1 (centres undefined) returned Marburg entry inh inconclusive, Shiga toxin inh 78, Cycloheximide cs 44 and Lassa entry inh inactive.
`CCc1ccc(NC(=S)N2CCN(C)CC2)cc1` gave Marburg entry inh inactive, Shiga toxin inh inactive, Cycloheximide cs 24.6 and Lassa entry inh inactive.
Screening CCN1CCN(C(c2ccccc2Cl)c2sc3nc(-c4ccco4)nn3c2O)CC1 (centres undefined) returned Lassa entry inh inactive.
N#CCC(=O)Nc1ccc(C(=O)OCC(=O)c2ccc3c(c2)OCO3)cc1 was read as Marburg entry inh inactive and Lassa entry inh inconclusive.
Screening COc1cccc([C@H]2C(C(=O)c3cccs3)=C(O)C(=O)N2c2cc(C)on2)c1 returned Marburg entry inh inactive.
`CCCCCCC#C[C@@H]1C=C[C@H](OC(=O)OCC)[C@@H](COC(=O)OCC)O1` gave Marburg entry inh inactive.
S=C(NCCc1ccccc1)NCc1cccs1 was read as Marburg entry inh inactive, Shiga toxin inh active, Cycloheximide cs 54 and Lassa entry inh inactive.
CCN(C(=O)CN(C)S(=O)(=O)c1ccc2c(c1)n(C)c(=O)c(=O)n2C)c1cccc(C)c1 was read as Marburg entry inh inactive and Lassa entry inh inactive.
`COc1ccc(Cl)cc1C(=O)O/N=C(\N)c1ccc(Cl)cc1` gave Marburg entry inh inactive, Shiga toxin inh inactive, Cycloheximide cs inactive and Lassa entry inh inactive.
For COc1ccc(C2c3ccc4ccccc4c3Oc3ncn(CCO)c(=N)c32)cc1 (centres undefined) the results were Marburg entry inh inconclusive, Shiga toxin inh inactive, Cycloheximide cs inactive and Lassa entry inh 8.91µM.
For CC(C)n1c(N2CCN(S(=O)(=O)c3cccc([N+](=O)[O-])c3)CC2)nc2ccccc21 the results were Marburg entry inh inconclusive, Shiga toxin inh inactive, Cycloheximide cs inactive and Lassa entry inh inconclusive.
Cc1ccc(S(=O)(=O)N(Cc2cc3cc4c(cc3[nH]c2=O)OCCO4)CC2CCCO2)cc1 (centres undefined) was read as Marburg entry inh inconclusive, Shiga toxin inh inactive, Cycloheximide cs inactive and Lassa entry inh inactive.
`CSc1nc(=S)n(-c2ccc([N+](=O)[O-])cc2)c(C)c1C(C)=O` gave Shiga toxin inh inactive and Cycloheximide cs inactive.
`Cc1ccc(-c2nc3ccccc3s2)cc1NC(=O)c1cc(-n2cnnc2)ccc1Cl` gave Marburg entry inh inactive, Shiga toxin inh 85, Cycloheximide cs 38 and Lassa entry inh inconclusive.
O=C(Nc1cc(-c2nc3ccccc3o2)ccc1Cl)c1sc2c([N+](=O)[O-])cccc2c1Cl was read as Marburg entry inh inactive and Lassa entry inh inactive.
For O=C(/C=C/c1cccc(F)c1)c1ccc(N2CCOCC2)cc1 the results were Marburg entry inh inconclusive, Shiga toxin inh 99.3, Cycloheximide cs 49.6 and Lassa entry inh inconclusive.
Screening Cc1cccc2c1-c1sc(C(=O)Nc3cccnc3)cc1CO2 returned Shiga toxin inh 42 and Cycloheximide cs 19.
Screening CC(C)NC(=O)c1ccccc1-c1nc(-c2ccccc2Cl)no1 returned Marburg entry inh inactive, Shiga toxin inh inactive, Cycloheximide cs inactive and Lassa entry inh inactive.
Screening Cc1cc(N)ccc1-c1cc2ccccc2oc1=O returned Marburg entry inh inconclusive, Cycloheximide cs 17 and Lassa entry inh inconclusive.
`Cc1ccc(C)c(NC(=O)CN(C)C(=O)/C=C/c2ccco2)c1` gave Marburg entry inh inactive, Shiga toxin inh inactive, Cycloheximide cs inactive and Lassa entry inh inactive.
`Cc1cc(-c2nnc(CCC(=O)N(CC3CC3)CC3CCCO3)o2)no1` (centres undefined) gave Marburg entry inh inactive, Shiga toxin inh inactive, Cycloheximide cs inactive and Lassa entry inh inactive.
`CCS(=O)(=O)c1ccc(S(=O)(=O)CC)s1` gave Marburg entry inh inactive, Shiga toxin inh inactive, Cycloheximide cs inactive and Lassa entry inh inactive.
Screening Cc1cc(NCCCn2ccnc2)n2ncc(-c3ccccc3)c2n1 returned Marburg entry inh inconclusive, Shiga toxin inh inactive, Cycloheximide cs inactive and Lassa entry inh 4.5µM.
Screening c1ccc2sc(N3CCCCC3)nc2c1 returned Marburg entry inh inactive and Lassa entry inh inactive.
COc1ccccc1N1CCN(c2ncnc3c2oc2ccccc23)CC1 was read as Marburg entry inh inconclusive, Shiga toxin inh inactive, Cycloheximide cs 8.6 and Lassa entry inh inconclusive.
